Experimental data published in the supplement of paper PMC4894684.
Values joined by “and” are separate entries in the source; they are usually repeats but may differ in a detail not shown here. Identical values can stand only once. Counter-ions that a name gives are not always drawn. ± gives the standard deviation of the averaged measurements.

Tested on: Toxoplasma gondii RH (in HFF)
Experiment: parasite growth relative to the screen mean (all compounds = 100%); higher = less inhibition of parasite growth
Details: 5 µM; 72 h; oxygen 21 %
How it was run: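 Library compounds, held as 10 mM DMSO stocks, were pinned to 5 µM final onto confluent human foreskin fibroblasts in 96-well plates. The cells were infected within 2 h with RH β-Gal–GFP Toxoplasma (MOI 1:5), grown 72 h at 21% O2, and assayed for parasite number by CPRG β-Gal using in-plate standard curves. Growth is reported relative to the screen mean, in which all compounds = 100%, averaged over two screens, and CellTiter-Blue checked uninfected host-cell viability.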

Row | Compound | parasite growth
1 | CC(=O)O[C@@H]1C[C@H]2C(C)(C)C(=O)C=C[C@]2(C)[C@H]2CC[C@@]3(C)[C@H](c4ccoc4)OC(=O)[C@H]4O[C@]43[C@@]21C [Gedunin] | 62.3 ± 9.6%
2 | N=C(N)NC(=O)c1nc(Cl)c(N)nc1N [Amiloride hydrochloride] | 102 ± 30%
3 | CCCn1c(=O)c2[nH]c(C3CCCC3)nc2n(CCC)c1=O | 103 ± 7%
4 | C1COC(NC(C2CC2)C2CC2)=N1 [Rilmenidine hemifumarate] | 125 ± 13%
5 | N[C@@H](Cn1ccc(=O)n(Cc2ccccc2C(=O)O)c1=O)C(=O)O | 108% and 93.5%
6 | Oc1nc(-c2ccc(C(F)(F)F)cc2)nc2c1CSCC2 | 136 ± 21%
7 | CCCCN1CCC(CCC(=O)c2cc(Cl)c(N)cc2OC)CC1 | 67.2 ± 14%
8 | Cc1ccccc1N=Nc1ccc(NC(=O)c2ccnn2C)c(C)c1 | 82.7 ± 23%
9 | NC(=O)N1C(=O)/C(=C(\O)c2cccs2)c2cc(Cl)ccc21 [Tenidap] | 134 ± 18%
10 | O=C(O)c1cc(=O)c2c(Cl)cc(Cl)cc2[nH]1 [5,7-Dichlorokynurenic acid] | 136 ± 26%
11 | CC[N+](CC)(CC)CC(=O)Nc1c(C)cccc1C [QX 314 bromide] | 63.6 ± 9.3%
12 | Cc1nc2sccn2c(=O)c1CCN1CCC(=C(c2ccc(F)cc2)c2ccc(F)cc2)CC1 [Ritanserin] | 123 ± 15%
13 | Brc1c(NC2=NCCN2)ccc2nccnc12 | 128 ± 24%
14 | N[C@H](C(=O)O)c1ccc(C(=O)O)c(O)c1 [(S)-4-Carboxy-3-hydroxyphenylglycine] | 143 ± 25%
15 | CCc1c2c(nc3ccc(OC(=O)N4CCC(N5CCCCC5)CC4)cc13)-c1cc3c(c(=O)n1C2)COC(=O)[C@]3(O)CC | 59.8 ± 11%
16 | CN1CCN(C(=O)c2nc3ccc(Cl)cc3[nH]2)CC1 | 133 ± 14%
17 | CC(C)NC[C@@H](O)COc1cccc2ccccc12 [(R)-(+)-Propranolol hydrochloride] | 87.15 ± 0.86%
18 | c1ccc2cc(C3=NCCN3)ncc2c1 [BU 226 hydrochloride] | 126 ± 3.6%
19 | Oc1cc(O)cc(/C=C/c2ccc(O)c(O)c2)c1 [Piceatannol] | 145 ± 42%

Row | Compound | parasite growth
20 | Nc1nc(Nc2ccccc2)nc2c1ncn2[C@@H]1O[C@H](CO)[C@@H](O)[C@H]1O | 123 ± 7.1%
21 | CC1Nc2ccc(Cl)cc2S(=O)(=O)N1 (stereo not drawn) | 105 ± 84%
22 | Cn1cc(C2=C(c3cn(CCCSC(=N)N)c4ccccc34)C(=O)NC2=O)c2ccccc21 [Ro 31-8220 mesylate] | < 0%
23 | Clc1cccc2c1CN(C1=NCCN1)C2 | 92.2 ± 25%
24 | CCCCCCN(CCCCCC)C(=O)Cc1c(-c2ccc(F)cc2)[nH]c2ccccc12 | 151 ± 28%
25 | Cn1cccc1/C=C1\C(=O)NC(=O)c2ccccc21 | 121 ± 6.4%
26 | O=c1ncccn1[C@@H]1O[C@H](CO)[C@@H](O)[C@H]1O [Zebularine] | 119 ± 12%
27 | Cc1cccc(/C=C/c2ccccc2)n1 | 99.2 ± 63%
28 | CCc1cc(Cl)c(OC)c(C(=O)NC[C@@H]2CCCN2CC)c1O [Eticlopride hydrochloride] | 106 ± 11%
29 | NCC(O)(CS(=O)(=O)O)c1ccc(Cl)cc1 (stereo not drawn) [2-Hydroxysaclofen] | 132 ± 20%
30 | CC1(C)CCC(C)(C)c2cc(C3(c4ccc(C(=O)O)cc4)OCCO3)ccc21 | 115 ± 34%
31 | N#Cc1cc2nc(O)c(O)nc2cc1[N+](=O)[O-] [CNQX disodium salt] | 133 ± 37%
32 | COc1ccc([C@@H]2Sc3ccccc3N(CCN(C)C)C(=O)[C@@H]2OC(C)=O)cc1 [Diltiazem hydrochloride] | 94.4 ± 43%
33 | CCN(Cc1ccncc1)C(=O)C(CO)c1ccccc1 (stereo not drawn) [Tropicamide] | 111 ± 11%
34 | COc1ccc2cccc(N3CCN(CCNC(=O)c4ccc(F)cc4)CC3)c2c1 | 122 ± 20%
35 | c1ccc2nc(C3=NCCN3)cnc2c1 [BU 239 hydrochloride] | 102 ± 22%
36 | C[C@@H](CN1CCC(Cc2ccccc2)CC1)[C@@H](O)c1ccc(O)cc1 [Ro 25-6981 maleate] | 121 ± 23%
37 | CC[C@H](CO)Nc1nc(Nc2cccc(-c3ccccn3)c2)c2ncn(C(C)C)c2n1 [(R)-DRF053 dihydrochloride] | 32.4 ± 16%
38 | COCCOC(=O)C1=C(C)NC(C)=C(C(=O)OC(C)C)C1c1cccc([N+](=O)[O-])c1 (stereo not drawn) [Nimodipine] | 117 ± 13%
